The source of these data is PubChem BioAssay (Tox21).

The structures appear in SMILES notation. Inconclusive results are not listed. Active and inactive are the calls of the source. Unless noted, calls come from the whole dose curve; as a rule, active = well fitted curve in the direction sought with a large enough effect in the repeat runs; inconclusive = weak or mixed curves; inactive = no such curve, though single readings can be large; an effect the other way counts as inactive or inconclusive.

The nature of assay [1]: qHTS assay to test for compound auto fluorescence at 535 nm (green) in HEK293 cells (AID 720680). (Quantitative high-throughput screening tests each substance at several concentrations.)
Assay [2] is described as follows: qHTS assay to test for compound auto fluorescence at 460 nm (blue) in HEK293 cell free culture (AID 720681). An outline of the steps:
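Blue fluorescence (Ex 405/Em 460 nm, triamterene-equivalent) was read immediately after pin transfer of compound or DMSO into medium (DMEM, 10% FBS) without cells.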

The nature of assay [3]: qHTS assay to test for compound auto fluorescence at 535 nm (green) in HEK293 cell free culture (AID 720682). In outline: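 Green-channel intensity (Ex/Em 485/535 nm) was recorded from compound-treated wells containing only DMEM with 10% FBS. Fluorescein provided the equivalency standard.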
Assay [4] in a line: qHTS assay to test for compound auto fluorescence at 590 nm (red) in HEK293 cell free culture (AID 720683). In outline:
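Red-channel autofluorescence of compounds in culture medium (DMEM, 10% FBS), no cells, measured at 540/590 nm. Rose Bengal sodium is the reference fluorophore for equivalence.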

Assay [5] is described as follows: qHTS assay to test for compound auto fluorescence at 590 nm (red) in HepG2 cell free culture (AID 720684). An outline of the steps:
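No cells present: MEM + 10% FBS only. Compound pinned in, red label read (540/590 nm). Activity = fluorescence equivalent to Rose Bengal sodium.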

A short description of assay [6]: qHTS assay to test for compound auto fluorescence at 460 nm (blue) in HepG2 cell free culture (AID 720685). An outline of the steps: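 Cell-free plates of MEM plus 10% FBS received 23 nL compound or DMSO vehicle; blue-channel (405/460 nm) intensity scored against triamterene as reference fluorophore.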
A short description of assay [7]: qHTS assay to test for compound auto fluorescence at 535 nm (green) in HepG2 cell free culture (AID 720686).
A short description of assay [8]: qHTS assay to test for compound auto fluorescence at 460 nm (blue) in HepG2 cells (AID 720687). In outline:
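Blue-channel autofluorescence (Ex/Em 405/460 nm, triamterene-equivalent) was measured after 1 hr compound exposure at 37 C, 5% CO2. Cells were HepG2, plated overnight at 37 C in MEM plus 10% FBS.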

Assay [9] can be described thus: qHTS assay to identify small molecule antagonists of the glucocorticoid receptor (GR) signaling pathway - cell viability counter screen (AID 720693). Note: nearly all actives have a fitted effect of over 55% in size. Note: potency is the fitted concentration of half-maximal effect.
Assay [10] in a line: qHTS assay for identifying genotoxic compounds that show differential cytotoxicity against isogenic chicken DT40 cell lines with known DNA damage response pathways - wild type cell line (AID 743012). Note: nearly all actives have a fitted effect of over 60% in size. Note: potency is the fitted concentration of half-maximal effect. An outline of the steps:
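Viability of DNA repair-proficient chicken DT40 cells was assessed by CellTiter-Glo luminescence following 40 h compound exposure at 37 C/5% CO2.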

A short description of assay [11]: qHTS assay for identifying genotoxic compounds that show differential cytotoxicity against isogenic chicken DT40 cell lines with known DNA damage response pathways - Rev3 mutant cell line (AID 743014). Note: nearly all actives have a fitted effect of over 55% in size. Note: potency is the fitted concentration of half-maximal effect.
A short description of assay [12]: qHTS assay for identifying genotoxic compounds that show differential cytotoxicity against isogenic chicken DT40 cell lines with known DNA damage response pathways - Rad54/Ku70 mutant cell line (AID 743015). Note: nearly all actives have a fitted effect of over 60% in size. Note: potency is the fitted concentration of half-maximal effect.
A short description of assay [13]: qHTS assay to identify small molecule antagonists of the androgen receptor (AR) signaling pathway - cell viability counter screen (AID 743033; note: nearly all actives have a fitted effect of over 45% in size; note: potency is the fitted concentration of half-maximal effect).
The nature of assay [14]: qHTS assay to identify small molecule antagonists of the androgen receptor (AR) signaling pathway using the MDA cell line - cell viability counter screen (AID 743041; note: nearly all actives have a fitted effect of over 45% in size; note: potency is the fitted concentration of half-maximal effect). An outline of the steps: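 Using the breast carcinoma line MDA-kb2 AR-luc, test chemicals were co-incubated with R1881 for 16 h; CellTiter-Fluor reagent, added at 15.5 h, provided a fluorescence measure of live cells.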

Assay [15] concerns the target Glucocorticoid receptor (Homo sapiens) (UniProt P04150). In words: qHTS assay to identify small molecule agonists of the glucocorticoid receptor (GR) signaling pathway (AID 720691; active = well fitted activation curve with a large enough effect in the signal ratio in the repeat runs, not every such curve was filed as active; the % refers to the signal ratio). The settings on record: GR-bla HeLa, beta-lactamase reporter ratio, 18 h; activation: at 62.4 µM (top of the series). In outline:
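Compounds in DMSO, alongside positive controls, were added to GR-bla HeLa reporter cells and incubated 18 h at 37 C; GRE-driven beta-lactamase was detected by fluorescence after 2 h with FRET substrate at room temperature.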

The target in assay [16] is Androgen receptor (Homo sapiens) (UniProt P10275). The experiment in a line: qHTS assay to identify small molecule agonists of the androgen receptor (AR) signaling pathway (AID 743036; active = well fitted activation curve with a large enough effect in the signal ratio in the repeat runs, with a control signal flat, not every such curve was filed as active; the % refers to the signal ratio). An outline of the steps: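 Cell-based FRET reporter assay: HEK293 line with a UAS-beta-lactamase construct, compounds added in DMSO, 16 h exposure at 37C, then 2 h substrate step at room temperature and fluorescence intensity read.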
Androgen receptor (Homo sapiens), sequence (P10275 whole entry, looked up): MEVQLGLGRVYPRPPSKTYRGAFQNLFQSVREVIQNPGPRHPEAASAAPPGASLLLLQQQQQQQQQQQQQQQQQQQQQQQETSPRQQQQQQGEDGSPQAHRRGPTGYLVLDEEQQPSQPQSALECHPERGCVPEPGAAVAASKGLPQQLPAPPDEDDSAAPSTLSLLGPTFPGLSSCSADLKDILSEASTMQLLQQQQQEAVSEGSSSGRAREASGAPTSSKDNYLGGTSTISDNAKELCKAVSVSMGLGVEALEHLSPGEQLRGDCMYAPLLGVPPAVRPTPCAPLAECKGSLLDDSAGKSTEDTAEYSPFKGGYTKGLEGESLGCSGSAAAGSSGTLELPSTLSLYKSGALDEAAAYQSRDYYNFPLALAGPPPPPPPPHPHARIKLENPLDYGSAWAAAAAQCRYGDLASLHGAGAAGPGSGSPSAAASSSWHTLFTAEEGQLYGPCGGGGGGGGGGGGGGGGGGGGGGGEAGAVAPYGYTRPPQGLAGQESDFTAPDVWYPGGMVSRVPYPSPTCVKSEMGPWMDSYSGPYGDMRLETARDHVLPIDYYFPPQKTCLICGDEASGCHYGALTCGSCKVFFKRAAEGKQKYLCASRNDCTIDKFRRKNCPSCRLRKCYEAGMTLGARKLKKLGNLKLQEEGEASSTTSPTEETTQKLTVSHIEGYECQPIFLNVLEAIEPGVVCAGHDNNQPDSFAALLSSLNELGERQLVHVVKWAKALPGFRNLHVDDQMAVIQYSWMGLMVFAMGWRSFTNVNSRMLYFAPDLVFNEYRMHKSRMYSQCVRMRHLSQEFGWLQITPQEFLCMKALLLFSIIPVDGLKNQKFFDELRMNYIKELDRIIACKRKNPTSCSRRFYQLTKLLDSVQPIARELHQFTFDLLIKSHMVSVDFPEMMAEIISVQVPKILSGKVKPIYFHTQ

Assay [17] shares this target. In words: qHTS assay to identify small molecule agonists of the androgen receptor (AR) signaling pathway using the MDA cell line (AID 743040; note: nearly all actives have a fitted effect of over 20% in size). An outline of the steps:
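Stable MMTV-luciferase reporter in MDA-kb2 cells; note the promoter carries GR as well as AR response elements. 16 h compound treatment, 37C, 0% CO2; ONE-Glo luminescence endpoint.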

Assay [18] shares this target. In words: qHTS assay to identify small molecule antagonists of the androgen receptor (AR) signaling pathway using the MDA cell line (AID 743042; note: nearly all actives have a fitted effect of over 55% in size; note: potency is the fitted concentration of half-maximal effect). An outline of the steps: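 Antagonist mode: compounds plus R1881 agonist added to MDA-kb2 AR-luc cells, incubated 16 h at 37C. Luciferase reporter luminescence quantified, with multiplexed CellTiter-Fluor readout for cell viability.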

For assay [19] the target is unchanged. The experiment in a line: qHTS assay to identify small molecule antagonists of the androgen receptor (AR) signaling pathway (AID 743035; active = well fitted inhibition curve with a large enough effect in the signal ratio in the repeat runs, not every such curve was filed as active; the % refers to the signal ratio; note: potency is the fitted concentration of half-maximal effect). An outline of the steps: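 Reporter HEK293 cells were exposed to compounds and R1881 overnight (16 h, 37C); beta-lactamase activity was then quantified by FRET fluorescence.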

Glucocorticoid receptor (Homo sapiens), sequence (P04150 whole entry, looked up): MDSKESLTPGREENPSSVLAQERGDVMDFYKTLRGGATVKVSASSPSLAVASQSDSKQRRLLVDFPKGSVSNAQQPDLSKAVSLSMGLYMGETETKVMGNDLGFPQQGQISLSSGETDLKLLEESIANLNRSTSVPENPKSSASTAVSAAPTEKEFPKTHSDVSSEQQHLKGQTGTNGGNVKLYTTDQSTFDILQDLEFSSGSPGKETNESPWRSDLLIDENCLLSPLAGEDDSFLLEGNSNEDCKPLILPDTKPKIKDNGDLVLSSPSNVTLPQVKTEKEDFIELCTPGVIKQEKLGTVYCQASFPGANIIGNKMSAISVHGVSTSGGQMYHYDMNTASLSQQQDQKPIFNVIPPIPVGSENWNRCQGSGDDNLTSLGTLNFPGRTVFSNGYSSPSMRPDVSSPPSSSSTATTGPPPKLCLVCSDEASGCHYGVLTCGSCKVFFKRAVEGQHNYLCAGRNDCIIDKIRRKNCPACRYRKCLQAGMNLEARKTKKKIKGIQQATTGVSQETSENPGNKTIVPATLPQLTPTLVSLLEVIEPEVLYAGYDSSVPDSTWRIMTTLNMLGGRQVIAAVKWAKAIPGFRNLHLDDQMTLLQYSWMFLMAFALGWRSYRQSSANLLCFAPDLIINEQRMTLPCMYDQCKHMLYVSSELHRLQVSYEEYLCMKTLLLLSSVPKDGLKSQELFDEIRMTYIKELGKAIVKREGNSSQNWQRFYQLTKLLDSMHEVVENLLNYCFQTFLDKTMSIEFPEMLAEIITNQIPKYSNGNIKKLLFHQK

Regarding `O=Cc1ccccc1`, the compound was called inactive in assay [1], in assay [3], in assay [4] and in assay [5]. Further, the Potency entry in [2], in [6], in assay [7], in assay [8], in assay [9] and in assay [10] was “inactive” in each case. Further, the Potency result in [11], in assay [12], in [13] and in assay [14] was “inactive” throughout.

`CCCCN(CCCC)C(=S)S`: the call in assay [1], in assay [3], in assay [4] and in [5] was inactive. Further, the Potency result in assay [2], in [6], in [7], in assay [8], in [15] and in [11] was “inactive” in each case. The Potency result in assay [13] and in assay [14] was “inactive” each time.

As to `CC1=C2C[C@H]3[C@@H](CC=C4C[C@@H](O)CC[C@@]43C)[C@@H]2CC[C@]12O[C@@H]1C[C@H](C)CN[C@H]1[C@H]2C`, the compound was classed as inactive in assay [1], in assay [3], in [4], in assay [5], in [16] and in assay [17]. Also, the Potency result in assay [2], in assay [6], in assay [7], in assay [8], in [15] and in [9] was “inactive” each time. The Potency result in assay [13], in assay [14] and in [18] was “inactive” in each case. The Potency in [10] and in [12] was 29800 nM (active) in each case.

For the compound `Fc1ccc(C(OCCN2CCN(CCCc3ccccc3)CC2)c2ccc(F)cc2)cc1`, the compound was called inactive in assay [1], in assay [3], in assay [4], in [5], in assay [16] and in assay [17]. The Potency entry in [2], in [6], in [7] and in assay [8] was “inactive” throughout. Also, the Potency in assay [9] is 21300 nM (active); in assay [10], 2110 nM (active); in assay [11] it was 2110 nM (active); in assay [12], 3760 nM (active); in assay [13], 21300 nM (active); in assay [19], 15100 nM (active). For the same compound, the Potency in [14] was 21100 nM (active); in assay [18], 16800 nM (active).

Turning to `O=[N+]([O-])c1cc(C(F)(F)F)c(Cl)c([N+](=O)[O-])c1Nc1ncc(C(F)(F)F)cc1Cl`, the compound was classed as inactive in [1], in assay [3], in assay [4] and in [5]. The Potency result in assay [2], in assay [6], in [7] and in [8] was “inactive” throughout. Also, the Potency in [9] is 21900 nM (active); in assay [10], 96.9 nM (active); in assay [11] it was 137 nM (active); in [12], 137 nM (active); in [13], 275 nM (active); in assay [14] it was 15400 nM (active).

Take `CC(=O)[O][Pb]([c]1ccccc1)([c]1ccccc1)[c]1ccccc1`: the compound was classed as inactive in [1], in assay [3], in assay [4], in [5] and in assay [17]. For the same compound, the Potency result in assay [2], in assay [6], in [7] and in assay [8] was “inactive” throughout. The Potency in assay [9] was 776 nM (active); in assay [10], 154 nM (active); in [11], 122 nM (active); in [12], 122 nM (active); in assay [13], 549 nM (active); in assay [14] it was 1720 nM (active). The Potency in assay [18] was 611 nM (active).

Regarding `CC(=O)[O-].CC(=O)[O-].[Co+2]`, the call in assay [1], in assay [3], in assay [4] and in [5] was inactive. The Potency result in [2], in [6], in assay [7], in assay [8], in assay [9] and in [10] was “inactive” each time. For the same compound, the Potency result in assay [11], in [12], in assay [13] and in assay [14] was “inactive” throughout.
